Screens as filed in PubChem BioAssay.
TRPV1 agonist – human TRPV1 agonism; Q8NER1; TRPV1-expressing cells, Fluo-8 calcium influx, agonist mode; activation, % at 8.33 µM; actives 0.19% (n = 320,000); in the data active = activation above about 80%; inconclusive = between about 30% and that limit; note: 0% is about no effect
Target sequence (Q8NER1 whole entry, looked up): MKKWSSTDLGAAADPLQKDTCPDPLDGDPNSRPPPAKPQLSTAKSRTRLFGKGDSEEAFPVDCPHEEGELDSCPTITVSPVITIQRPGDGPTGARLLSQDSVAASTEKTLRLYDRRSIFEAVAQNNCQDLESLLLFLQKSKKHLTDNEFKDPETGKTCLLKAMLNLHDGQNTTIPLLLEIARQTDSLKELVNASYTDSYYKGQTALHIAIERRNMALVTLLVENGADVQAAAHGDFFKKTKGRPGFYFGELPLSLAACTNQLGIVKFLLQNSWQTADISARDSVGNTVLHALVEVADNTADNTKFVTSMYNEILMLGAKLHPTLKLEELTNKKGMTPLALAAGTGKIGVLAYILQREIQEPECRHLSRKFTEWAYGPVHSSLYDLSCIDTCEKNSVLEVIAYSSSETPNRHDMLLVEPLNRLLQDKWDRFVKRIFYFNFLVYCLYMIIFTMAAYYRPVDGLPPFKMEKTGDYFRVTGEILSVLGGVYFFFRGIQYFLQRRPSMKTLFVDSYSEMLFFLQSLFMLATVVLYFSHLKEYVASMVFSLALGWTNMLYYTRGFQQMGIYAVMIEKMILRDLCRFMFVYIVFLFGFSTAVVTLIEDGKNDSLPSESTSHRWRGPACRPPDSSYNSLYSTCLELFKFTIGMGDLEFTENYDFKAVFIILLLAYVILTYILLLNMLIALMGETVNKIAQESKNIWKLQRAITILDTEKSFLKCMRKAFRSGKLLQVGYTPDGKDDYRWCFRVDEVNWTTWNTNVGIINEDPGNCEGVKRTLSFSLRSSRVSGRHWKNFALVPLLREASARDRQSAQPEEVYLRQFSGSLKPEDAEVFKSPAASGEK
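Cells expressing TRPV1 were dye-loaded with Fluo-8 and read kinetically: 10 s baseline, 3 min after compound (agonist portion), then 2 min after EC20 capsaicin (allosteric enhancer portion). Calcium-bound dye fluorescence at 480/520 nm.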
AT treatment – potential ataxia-telangiectasia treatment; F2112 A-T fibroblasts, KAP-1 phosphorylation AlphaLISA; neocarzinostatin DNA damage 30 min before lysis; Potency, µM (titrated, usually from 57.5 µM), for the others: at the highest dose activation, hits mostly activators; actives 0.19% (n = 320,000); AID 485349; note: potency is the fitted concentration of half-maximal effect; % of control where 0% means no effect; nearly all actives have a fitted effect of over 45% in size
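hTERT-immortalized A-T patient fibroblasts (F2112), 500 cells/well in OPTI-MEM, 1% FBS, got compounds for 60 min, then NCS for 30 min at 37C. Lysates were then assayed for phospho-KAP-1 by AlphaLISA (anti-pKAP1 donor, anti-KAP1 acceptor beads), 6 hr at 25C.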
TRPV1 PAM – human TRPV1 potentiation | TRPV1-expressing cells, Fluo-8 calcium influx, capsaicin EC20 potentiation | potentiation, % at 8.33 µM | actives 0.02% (n = 320,000); in the data active = potentiation above about 80%; inconclusive = between about 30% and that limit; note: 0% is about no effect
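TRPV1-expressing cells were cultured overnight at 35.5C and loaded with Fluo-8 calcium dye for 40 to 90 min at room temperature. After a 10 s baseline, compound was added and calcium influx was read kinetically for 3 min (ex 480/em 520 nm).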
IMPase Li cell – IMPase inhibition in cells with lithium potentiation; actives 0.35% (n = 210,000); Potency, µM (highest dose often 59.4 µM), for inactives: at the highest dose activity, negative = IMPase inhibition, hits mostly inhibitors; AID 1457; CHO-M1 cells, IP1 TR-FRET (IP-One), carbachol + lithium;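 note: IP1 builds up when IMPase is blocked and the TR-FRET signal falls; potency is the fitted concentration of half-maximal effect; plate controls were basal vehicle for no effect and high inhibitor control for full effect; nearly all actives have a fitted effect of over 50% in size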
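CHO-M1, 2000 cells/well, 16–30 h culture; cpd + low Li+, 30 min 37C; lysis with d2-IP1/Eu-anti-IP1 Ab, 10 min RT; TR-FRET 665/620 ratio and 620 channel; AC50 via Hill.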
Numbers without * were called inactive; u = inconclusive; x = no result given; [ ] = dose if it differs, or a comment. Rows were chosen to be rich in hits. Some 0.55% of all compounds tested hit in one or more screens of this group. Unless noted, calls come from the whole dose curve; as a rule, active = well fitted curve in the direction sought with a large enough effect; inconclusive = small, poorly fitted or top-dose-only effect, or another doubt; inactive = no such curve, though single readings can be large; an effect the other way counts as inactive or inconclusive.

SMILES	TRPV1 agonist	AT treatment	TRPV1 PAM	IMPase Li cell
CSc1nc2ccccc2nc1N(C)S(=O)(=O)c1ccc(C)cc1	-2.8	1.12µM*	10.9	x
CC1=NN(c2nc(-c3ccc(Cl)cc3)cs2)C(=O)C1	-3.8	-0.5%	16.8	10.9%[38.3 µM]
O=S(=O)(c1ccc(N2CCC(c3ccc(Cl)cc3)=N2)cc1)N(CCO)CCO	3.1	31.6µM*	-3.5	-12.2%[38.3 µM]
O=C(CCCl)Nc1cccc2cccnc12	-4.4	x	29.0	x
C=CCc1ccc(OCC(O)CN2CCN(c3ccccc3)CC2)c(OC)c1 (centres undefined)	1.9	20µM*	-3.1	x
CC(C)c1ccc(-c2c(C#N)c(N)nc(SCC(=O)N3CCCCCC3)c2C#N)cc1	1.4	x	15.4	u
C=C1CCc2c([nH]c3ccc(OCC(C)C)cc23)C1=O	0.5	6.4%	9.1	x
COc1ccc(CC(=O)Nc2ccc(S(=O)(=O)N3CCCCC3)cc2)cc1OC	87.9*	5.0%	-12.2	x
CC(C)(C)OC=O	x	x	x	4.5%
O=C(O)c1ccc(/C=N\N=C2c3ccccc3-c3ccccc32)cc1	x	x	x	2.8%
CCN1CCN(CCCN(Cc2ccco2)C(=S)Nc2ccccc2Cl)CC1	-2.3	-3.5%	128.2*	2.6%
Cc1ccc(CC(=O)NCCCc2ccccc2)cc1	80.3*	x	-18.6	-6.4%[38.3 µM]
O=C(Nc1ccc(F)cc1)N1CCCN(c2nccc(C(F)(F)F)n2)CC1	u	2.1%	-14.5	x
O=C(NC(NC(=S)N1CCOCC1)C(Cl)(Cl)Cl)c1cccc2ccccc12 (centres undefined)	u	-6.4%	4.2	0.1%
NCCSC[C@H](N)C(=O)O	x	x	x	-2.0%
Nc1c(C(=O)Nc2ccccc2F)sc2nc(Cc3ccccc3)cc(C(F)(F)F)c12	1.3	0.5%	7.4	10µM*
O=S(=O)(O)O	x	x	x	2.8%
Cc1ccc(-n2nnnc2SCC(=O)NNC(=O)c2ccco2)c(C)c1	-2.0	-0.5%	9.7	-14.9%[38.3 µM]
Cc1cccc(NC(=O)CN2C(=O)S/C(=C\c3ccc(O)c([N+](=O)[O-])c3)C2=O)c1	2.7	-6.9%	84.0*	-0.5%
O=C(N/N=C/c1ccccc1)c1n[nH]c2c1CCCC2	83.3*	2.7%	-19.3	8.6%
CCn1c2c(c3cc(Br)ccc31)CCC/C2=N\O	4.1	x	11.4	11.2µM*
Cc1cccc(C)c1NC(=O)COC(=O)c1cc(=O)c2ccccc2o1	2.6	3.55µM*	8.1	x
C=CCCCC	x	x	x	4.1%
[Cu].[NH-][C@H](CC(=O)O)C(=O)O.[NH-][C@H](CC(=O)O)C(=O)O	x	x	x	-1.6%
COc1cc(O)c2c(O)c3c(c4c2c1[C@@]1(C4)C(C)=CCCC1(C)C)[C@H](O)[C@@]1(O)CC(=O)C(C(N)=O)=C(O)[C@]1(O)C3=O	x	x	x	-2.6%
SMILES	TRPV1 agonist	AT treatment	TRPV1 PAM	IMPase Li cell
COc1cccc(CNC(=S)Nc2cccc(Cl)c2C)c1	86.6*	3.0%	-26.2	x
CCSc1nnc(NC(=O)c2cc3c(s2)CCCC3)s1	20.8	13.9%	-12.4	5.62µM*
O=C(Nc1nc(-c2cccs2)c(C(=O)C(F)(F)F)s1)c1ccccc1	17.1	-10.7%	-9.1	-10.5%
COc1cc(CCC(=O)OCC(=O)N2CCc3ccccc32)cc(OC)c1OC	-3.6	8.91µM*	0.2	x
O=C(Nc1ccc(F)cc1)c1ccc2snnc2c1	81.8*	-1.4%	-17.6	x
COC(=O)c1ccccc1NC(=O)CSc1nnnn1-c1ccc(C)cc1C	-5.7	x	13.5	10µM*
CCN(CC)S(=O)(=O)c1ccc(/C=C/C(=O)O)cc1	0.6	5.6%	-3.5	-2.2%
CCN(CC)S(=O)(=O)c1ccc(/C=C/C(=O)Nc2cccc(F)c2)cc1	96.9*	1.3%	-11.0	12.9%
N#Cc1c(-c2ccccc2)nc(SCC(=O)Nc2ccccc2)[nH]c1=O	-0.9	1.1%	12.5	u
C=C1CCC[C@]2(C)C[C@H]3OC(=O)[C@H](CNCCc4ccccc4OC)C3CC12 (some centres undefined)	x	x	x	23.3%
CCCc1nc(SCC(=O)Nc2nc3c(s2)CCCC3)c2ccccc2n1	6.3	5.6%	15.6	12.6µM*
Cc1ccc(-c2csc(N3C(=N)SCC3=O)n2)cc1	9.4	22.4µM*	-5.9	x
Cc1ccc(S(=O)(=O)N2CCC(C(=O)O)(c3ccccc3)CC2)cc1	x	x	x	-0.2%
O=c1c2cc(Br)ccc2nc(-c2ccccc2)n1O	-7.5	0.708µM*	u	x
